A selection: hits, their analogues and other compounds. The true share with any hit is near 1.1%.
FBPA Giardia inh: blocks Giardia fructose-bisphosphate aldolase activity; A8B2U2; purified Giardia FBPA; Potency, µM (doses to about 59.6 µM), for the others: at the highest dose activity, negative = inhibition, most hits filed as inhibitors; 0.71% of 290,000 active; AID 2451; note: nearly all actives have a fitted effect of over 55% in size
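40 nM FBPA preincubated 10 min at RT with compound (up to 57.5 uM final), then substrate plus GAPDH/TPI/NAD/arsenate coupling and diaphorase/resazurin added. Fluorescence read after 20 min at RT, 525/598 nm.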
AmpC inh no detg: AmpC beta-lactamase inhibition without detergent. P00811. AmpC nitrocefin hydrolysis, absorbance 480 nm, 0.0001% Triton. Potency, µM (top dose mostly 57.1 µM), for inactives: at the highest dose activity change, negative = inhibition, actives largely listed as inhibitors. 0.52% of 330,000 active;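 note: plate controls were no compound for no effect and no enzyme for full effect; nearly all actives have a fitted effect of over 20% in size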
Target sequence (P00811 whole entry, looked up): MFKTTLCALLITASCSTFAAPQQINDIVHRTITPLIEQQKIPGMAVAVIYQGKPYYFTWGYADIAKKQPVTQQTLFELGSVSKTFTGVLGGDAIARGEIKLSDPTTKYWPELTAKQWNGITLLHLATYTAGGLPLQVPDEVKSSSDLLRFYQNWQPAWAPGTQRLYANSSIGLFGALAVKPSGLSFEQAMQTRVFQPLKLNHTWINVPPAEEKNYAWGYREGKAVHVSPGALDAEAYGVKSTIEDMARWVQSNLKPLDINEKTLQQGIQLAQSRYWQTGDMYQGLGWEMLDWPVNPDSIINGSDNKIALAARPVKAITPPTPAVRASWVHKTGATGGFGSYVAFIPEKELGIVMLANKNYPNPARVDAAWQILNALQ
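20 mM phosphate pH 7.0 + 0.01% (detergent screen) or 0.0001% Triton X-100; 5.3 nM AmpC reagent; cpd preinc 15 min RT; nitrocefin (800 uM stock) to start; A480 q20 s × 4 min; Activity was normalised to no-enzyme and no-compound control wells.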
AMA1 RON2 block: AMA1-RON2 (P. falciparum) interaction inhibition. Potency, µM (titrated, usually from 58.2 µM), without a hit: at the top dose activity change, negative = inhibition, most hits filed as inhibitors. AlphaScreen AMA1-biotinylated RON2 peptide binding. AID 720542. 0.2% of 360,000 active;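 note: 0% = vehicle wells and -100% = peptide control; nearly all actives have a fitted effect of over 45% in size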
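AMA1 (3D7) with his tag at 25 nM final met compounds first, then biotinylated RON2 peptide at 25 nM; detection used donor plus acceptor beads, 10 µg/mL apiece, read by AlphaScreen after 30 min at room temperature.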
AmpC detergent: AmpC beta-lactamase inhibition with detergent present. AID 485294. 0.041% of 370,000 active. AmpC hydrolysis of nitrocefin, absorbance 480 nm, 0.01% Triton. Potency, µM (doses to about 114 µM), without a hit: at the top dose activity change, negative = inhibition, usual class: inhibitors;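 note: 0% = no-compound wells and -100% = no-enzyme wells; nearly all actives have a fitted effect of over 25% in size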
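AmpC (5.3 nM in the dispensed reagent) in 20 mM phosphate pH 7.0 with 0.01% (detergent screen) or 0.0001% Triton X-100 was preincubated with compounds for 15 min at room temperature. Nitrocefin was then added from an 800 uM solution, and hydrolysis was followed at 480 nm.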
The depositor's hits bear a star; ? = inconclusive; / = not tested or not shown; [ ] = dose if it differs, or a comment. Calls come from the whole dose curve; as a rule, active = well fitted curve in the direction sought with a large enough effect; inconclusive = small, poorly fitted or top-dose-only effect, or another doubt; inactive = no such curve, though single readings can be large; an effect the other way counts as inactive or inconclusive. Unless noted, % is set by controls: 0 for no effect and ±100 for the full control effect; potency is the fitted concentration of half-maximal effect.

SMILES | FBPA Giardia inh | AmpC inh no detg | AMA1 RON2 block | AmpC detergent
COc1ccc(N2CSC3=C(C#N)C(c4cccs4)CC(=O)N3C2)cc1 (centres undefined) | 0.5µM* | -40.5% | 7.6% | -3.9%
CC(=O)N(c1ccccc1C)C1CCCC1 | -1.0% | -16.5% | 11.1% | -11.9%
CC(=O)Nc1ccc(S(=O)(=O)N2CCN(Cc3cccnc3)CC2)cc1 | ? | -0.2% | -28.5% | ?
Cc1ccc(NC(=O)c2cc(C)n(-c3cccc(C)c3)c2C)cc1 | ? | 15.8µM* | ? | 1.7%
N/C(Cc1ccc(Cl)cc1Cl)=N\OC(=O)Cc1cccs1 | 1.6% | -22.6% | 171.2% | -7.1%
CC(C)OCCCNC(=O)COc1ccc2oc3c(c2c1)CCCC3 | / | 202.8% | 2.6% | 6.8%
Cc1ccccc1C(=O)Nc1ccc(Cl)cn1 | -2.4% | -12.2% | -13.2% | ?
COc1cc(/C=N/Nc2cccc(C)c2)cc(Br)c1O | -6.8% | 31.6µM* | -3.0% | -1.5%
CN(C)c1ccc(/C=C/C(=O)c2cc(Cl)ccc2O)cc1 | -1.7% | -26.6% | 14.1µM* | 0.3%
CN(C)c1ccc(CNCCC(Cc2ccccc2)c2ccco2)cc1 (centres undefined) | 7.8% | 4.9% | 15.8µM* | 0.4%
C/C(CC(=O)Nc1ccc(C)c(Cl)c1)=N\NC(=O)c1ccco1 | -11.0% | -1.7% | 61.4% | 4.6%
Cc1ccc(C)c2[nH]c(=O)c(CCNC(=O)C(C)(C)C)cc12 | 0.4% | 39.8µM* | -3.7% | -4.2%
O=C(Nc1nc(-c2cc3ccccc3o2)cs1)c1ccc(S(=O)(=O)N2CCCC2)cc1 | 3.4% | 17.8µM* | 15.0% | -6.7%
C=CCn1c(SCC(=O)NCCCC)nc2scc(-c3ccco3)c2c1=O | -5.1% | -23.4% | -19.6% | ?
COc1ccc(NC(=O)N(C)C[C@H]2Oc3cc(Br)ccc3S(=O)(=O)N([C@H](C)CO)C[C@@H]2C)cc1 | / | / | 3.7% | /
Cc1nc(CS(=O)(=O)c2ccccc2)cc(Sc2ccc(Cl)cc2)n1 | -2.4% | 3.98µM* | -1.7% | 0.4%
O=c1cc(OCc2ccccc2)cc[nH]1 | / | -8.3% | 1.12µM* | ?
Cc1ccsc1/C=N/NC(=S)NCCc1ccccc1 | 1.7% | 17.8µM* | 67.3% | -8.9%
CCCc1nc2c(=O)n(C)c(=O)nc-2n(C)n1 | 5µM* | 3.5% | 3.7% | 5.1%
COc1ccc(NC(=O)N2CCCc3ccccc32)cc1 | -6.2% | -7.5% | -0.2% | -14.3%
O=C(c1cccs1)c1no[n+]([O-])c1C(=O)c1cccs1 | 3.97µM* | -15.1% | -3.7% | 0.3%
O=C(Nc1ccc(S(=O)(=O)Nc2nccs2)cc1)c1nn(-c2ccc(F)cc2)ccc1=O | -19.0% | 10µM* | -29.4% | 1.3%
Oc1cccc(C=NCc2ccccc2)c1O | 7.06µM* | -31.5% | -14.6% | -13.1%
CCCN1CC23C=CC(O2)C(C(=O)O)C3C1=O (centres undefined) | 5.5% | 35.5µM* | 0.0% | ?
COCCNC(=O)c1cc2c(c(-c3cccc(C#CC(C)(C)O)c3)n1)[C@@H](CCO)N(S(=O)C(C)(C)C)C2 (some centres undefined) | / | / | 30.9% | /
CN(C)c1cccc(NC(=O)C2Cc3c(-c4ccc(Cl)cc4)ccnc3O2)c1 (centres undefined) | / | / | 25.1µM* | /
COC(=O)CN1C(=O)[C@@H]2[C@H](C1=O)[C@@H]1CC(C(=O)OC)=C[C@@H](C(=O)OC)C3C1=C(C(=O)[C@@]3(C)NC(=O)c1ccccc1)[C@@H]2C (some centres undefined) | 0.2% | / | / | /
Clc1cccc(N2CCN(Cc3nc(-c4ccccc4)no3)CC2)c1 | 0.8% | 10µM* | -9.9% | ?
CCCCC(CC)C/C=C1\CC(C(=O)OCC)Oc2ccccc21 (centres undefined) (tested in a mixture with another compound) | -1.8%[89.2 µM] | / | / | /
